Screens (PubChem BioAssay)
CYP2C19 inh: human CYP2C19 inhibition; P33261; CYP2C19 Supersomes, luciferin-H EGE luminescence, 30 min; inhibition, % at 5 µM; 96,000 tested, 21% active; AID 778;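 active means CYP2C19 inhibition above a set limit at 5 µM in the primary screen, cut at about 50% in these data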;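 further: plate controls were negative control wells for no effect and 2.5 mM tranylcypromine positive control for full effect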
PostGolgi ctrl: inhibits growth of the yeast control strain; AID 738; 98,000 tested, 5% active; inhibition, % at 10 µM; efflux-deficient yeast background strain, growth absorbance A615, 16 h
CYP2C9 inhib: human CYP2C9 inhibition; CYP2C9 Supersomes, luciferin-H conversion, luminescence; AID 777; 96,000 tested, 20% active; inhibition, % at 5 µM;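 active means blocking of liver enzyme CYP2C9 beyond about 50% at 5 µM, limit read from the data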
Target sequence (P11712 whole entry, looked up): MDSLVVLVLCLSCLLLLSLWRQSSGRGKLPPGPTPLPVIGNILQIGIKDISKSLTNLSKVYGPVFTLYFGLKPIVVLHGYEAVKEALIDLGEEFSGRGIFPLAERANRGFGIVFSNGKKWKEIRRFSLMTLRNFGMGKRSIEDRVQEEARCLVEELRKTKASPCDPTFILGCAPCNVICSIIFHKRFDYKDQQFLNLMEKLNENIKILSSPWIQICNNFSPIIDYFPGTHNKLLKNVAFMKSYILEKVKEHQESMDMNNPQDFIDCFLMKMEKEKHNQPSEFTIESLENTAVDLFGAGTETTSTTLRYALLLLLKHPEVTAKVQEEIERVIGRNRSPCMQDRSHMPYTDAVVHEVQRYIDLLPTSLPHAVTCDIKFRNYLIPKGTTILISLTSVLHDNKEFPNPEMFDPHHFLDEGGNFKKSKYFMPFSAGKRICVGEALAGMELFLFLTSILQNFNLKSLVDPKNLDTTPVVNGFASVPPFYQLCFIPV
CYP2C9 act: increases human cytochrome P450 2C9 activity; P11712; activation factor at 5 µM; recombinant CYP2C9, luciferin-H conversion, luminescence; hits give high values; factor 1 = untreated enzyme, 0 = blocked; 96,000 tested, 1.4% active;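 active means activation factor of 2 or more for CYP2C9 at a 5 µM dose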;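 further: 0 = sulfaphenazole-blocked wells and 1 = vehicle-only wells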
PostGolgi yeast: growth inhibition of a yeast mutant, post-Golgi transport screen. post-Golgi transport phenotypic cell assay. inhibition, % at 10 µM. 98,000 tested, 0.9% active;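 further: yeast cells grown in 1536-well plates; yeast grown about 18 h at 30C before absorbance read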
CYP2C19 act: activators of human cytochrome P450 2C19 | 96,000 tested, under 10 active | activation factor at 5 µM | recombinant CYP2C19, luciferin-H EGE luminescence; hits give high values; 0 = fully inhibited enzyme, 1 = untreated enzyme;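 active means activation factor of at least 2 at 5 µM in the primary screen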;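 further: 0 = wells with 2.5 mM tranylcypromine and 1 = vehicle-only wells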
The depositor's hits bear a star. This is a sample that favours compounds with a hit; in the whole collection about 32% have one here. Unless noted, no stated cut-off is given here; in the data, active means inhibition above about 30%; inactive means the rest.

`O=c1c2c(nc3c(-c4ccccc4)c[nH]n13)CCCC2` gave CYP2C19 inh 15, PostGolgi ctrl 5, CYP2C9 inhib 37, CYP2C9 act 0.6, PostGolgi yeast -4 and CYP2C19 act 0.8.
For CCCC(=O)NCCc1ccc(S(N)(=O)=O)cc1 the results were CYP2C19 inh -16, PostGolgi ctrl -7, CYP2C9 inhib 17, CYP2C9 act 0.8, PostGolgi yeast -5 and CYP2C19 act 1.2.
COc1ccc(COC(=O)NNC(=O)c2ccccc2Cl)cc1 was read as CYP2C19 inh 72*, PostGolgi ctrl 6, CYP2C9 inhib 12, CYP2C9 act 0.9, PostGolgi yeast 13 and CYP2C19 act 0.3.
For COc1ccc(-c2cn3cc(Cl)ccc3n2)cc1OC the results were CYP2C19 inh 80*, PostGolgi ctrl 8, CYP2C9 inhib 79*, CYP2C9 act 0.2, PostGolgi yeast 6 and CYP2C19 act 0.2.
Cc1ccc2[nH]c(=O)c(CN(CCCO)S(=O)(=O)c3cccc4nsnc34)cc2c1 was read as CYP2C19 inh 46, PostGolgi ctrl 7, CYP2C9 inhib 88*, CYP2C9 act 0.1, PostGolgi yeast 6 and CYP2C19 act 0.5.
For O=C(Nc1ccc(F)cc1)N(CCCN1CCOCC1)Cc1cc2cc3c(cc2[nH]c1=O)OCCO3 the results were CYP2C19 inh 36, PostGolgi ctrl 40*, CYP2C9 inhib 15, CYP2C9 act 0.9, PostGolgi yeast 2 and CYP2C19 act 0.6.
`CCOC(=O)c1oc2ccccc2c1NC(=O)c1cccc(OC)c1` gave CYP2C19 inh 17, PostGolgi ctrl 6, CYP2C9 inhib 28, CYP2C9 act 0.7, PostGolgi yeast 4 and CYP2C19 act 0.8.
Screening CCOc1ccc(NC2c3ccccc3C(=O)N2Cc2ccc3c(c2)OCO3)cc1 (configuration not stated) returned CYP2C19 inh 99*, PostGolgi ctrl 31*, CYP2C9 inhib 98*, CYP2C9 act 0, PostGolgi yeast -3 and CYP2C19 act 0.
O=C(Nc1ccn(Cc2c(F)c(F)c(F)c(F)c2F)n1)c1ccc(COc2ccccc2Cl)cc1 was read as CYP2C19 inh 43, PostGolgi ctrl 0, CYP2C9 inhib 70*, CYP2C9 act 0.3, PostGolgi yeast 0 and CYP2C19 act 0.6.
CCOC(=O)C1=C(C)OC(N)=C(C#N)C1c1cc(Cl)c(OCC(N)=O)c(OC)c1 (configuration not stated) was read as CYP2C19 inh 41, PostGolgi ctrl 2, CYP2C9 inhib 89*, CYP2C9 act 0.1, PostGolgi yeast 8 and CYP2C19 act 0.6.
CCOc1c(Cl)cc(C2NC(=O)NC(C)=C2C(=O)NCc2ccccc2)cc1OC (configuration not stated) was read as CYP2C19 inh 5, PostGolgi ctrl 6, CYP2C9 inhib 19, CYP2C9 act 0.8, PostGolgi yeast -4 and CYP2C19 act 1.
`CN1CCCN(C(=O)Cc2c(Cl)cccc2Cl)c2nc3ccccc3nc21` gave CYP2C19 inh 18, PostGolgi ctrl 43*, CYP2C9 inhib 17, CYP2C9 act 0.8, PostGolgi yeast 1 and CYP2C19 act 0.8.
`COCc1cc(C)nc(N2CCNCC2)c1C#N` gave CYP2C19 inh -9, PostGolgi ctrl 4, CYP2C9 inhib -15, CYP2C9 act 1.1, PostGolgi yeast 0 and CYP2C19 act 1.1.
For Cc1ccc(C(C(=O)NC2CCCC2)N2CCCCC2)cc1 (configuration not stated) the results were CYP2C19 inh -14, PostGolgi ctrl 11, CYP2C9 inhib 1, CYP2C9 act 1, PostGolgi yeast 2 and CYP2C19 act 1.1.
Cc1ccc2cc(CN(Cc3ccc4c(c3)OCO4)Cc3nnnn3Cc3ccco3)c(=O)[nH]c2c1C was read as CYP2C19 inh 86*, PostGolgi ctrl 30, CYP2C9 inhib 80*, CYP2C9 act 0.2, PostGolgi yeast -3 and CYP2C19 act 0.1.
`CCOc1cc(/C=C(/C#N)C(=O)Nc2ccc(O)cc2)cc(Br)c1O` gave CYP2C19 inh 61*, PostGolgi ctrl 22, CYP2C9 inhib 94*, CYP2C9 act 0.1, PostGolgi yeast -3 and CYP2C19 act 0.4.
O=C(NCCCN1CCCC1=O)c1cncc(Br)c1 was read as CYP2C19 inh -13, PostGolgi ctrl 20, CYP2C9 inhib -8, CYP2C9 act 1.1, PostGolgi yeast -16 and CYP2C19 act 1.1.
